Records with an inconclusive call do not appear. Unmarked numbers belong to inactive results. Active and inactive are the calls of the source. Calls follow the shape of the dose curve; as a rule, active = well fitted activation curve with a large enough effect in the repeat runs; inconclusive = weak or mixed curves; inactive = flat fitted curve, though single readings scatter.
% is scaled to controls: 0 for no effect and ±100 for the full control effect; potency is read from the fitted curve at half-maximal effect.

This assay in a line: A CellTox Green Cytotoxicity Assay to monitor cytotoxicity in HEK293 cells - 24 hour (AID 1224875). Also: nearly all actives have a fitted effect of over 45% in size. The note with it: CellTox Green fluorescence; series mostly up to 76.8 µM; activity change: at the top concentration. The gist of the method:
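Each value comes from one timepoint of a single continuous run in which HEK293 cells with CellTox Green were exposed to compound for up to 40 h at 37 C, dye fluorescence rising with cell death.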
Regarding `O=C=Nc1ccc(Cl)c(Cl)c1`, the “activity change” value is 0.0276%.

Take `CCOC(C)=O`: the “activity change” value is -4.31%.

With `C=CC(=O)[O-].C=CC(=O)[O-].[Zn+2]`, the “activity change” value was -10.9%.

As for `C/C=C/C=C/C=O`, the “activity change” value is -5.1%.

As to `O=C(O)c1cccc(-c2noc(-c3ccccc3F)n2)c1`, the “activity change” value is -5.3% [at 35.3 µM, stronger effect = higher value].

Turning to `CC(C)=CCC1C(=O)N(c2ccccc2)N(c2ccccc2)C1=O`, the “activity change” value was -1.04% [at 35.3 µM, stronger effect = higher value].

As to `CCOC(=O)c1ccc(OCCN2C[C@H](O)[C@@H](O)[C@H](O)[C@H]2CO)cc1`, the “activity change” value is -2.24% [at 35.3 µM, stronger effect = higher value].

As to `CCC(=O)OC`, the “activity change” value is -7.34%.

On to `CCC=CC#N`, for which the “activity change” value was -3.92%.

In the case of `CCCCCCC(C)(C)C(=O)O`, the “activity change” value was 22.4%.

`CCCC(=O)C(=O)O`: the “activity change” value was 20.4%.

With `Cc1[nH]cnc1CN1CCc2c(c3ccccc3n2C)C1=O`, the “activity change” value was 0.235% [at 35.3 µM, stronger effect = higher value].

In the case of `C[C@H]1C[C@H](O)c2ccsc2S1(=O)=O`, the “activity change” value is -29.6% [at 35.3 µM, stronger effect = higher value].

`CN1C(C(=O)Nc2ccccn2)=C(O)c2sccc2S1(=O)=O`: the “activity change” value is 6.96% [at 35.3 µM, stronger effect = higher value].

Regarding `CCC(C)COC(C)=O` (centres undefined), the “activity change” value is -1.34%.

For `C[C@]12CC[C@@H]3c4ccc(O)cc4CC[C@H]3[C@@H]1CC[C@@H]2OC(=O)CCC1CCCC1`, the Potency is 54.9 µM (active).

On to `FC(F)(F)c1ccccc1Cl`, for which the “activity change” value is -12.7%.

Turning to `O=c1[nH]c2ccc(Cl)cc2o1`, the “activity change” value was 0.736%.

Turning to `Brc1cc(Br)c(Oc2cc(Br)c(Br)cc2Br)cc1Br`, the “activity change” value is 0.149% [at 35.3 µM, stronger effect = higher value].

`Cc1c(C)c2c(c(C)c1OC(=O)CCC(=O)OCCO)CC[C@@](C)(CCC[C@H](C)CCC[C@H](C)CCCC(C)C)O2`: the “activity change” value is -13.5% [at 35.3 µM, stronger effect = higher value].

With `CCc1ccccc1`, the “activity change” value is -0.689%.

For the molecule `OC[C@H]1O[C@@H](n2cnc3c(=S)nc[nH]c32)[C@H](O)[C@@H]1O`, the “activity change” value was 2.03% [at 35.3 µM, stronger effect = higher value].

In the case of `O=C(O)CCC(=O)C(=O)O`, the “activity change” value is -6.67%.

`C=C(C)CCCC(C)CCO` (centres undefined): the “activity change” value was 3.47%.

The values above are taken from PubChem BioAssay (Tox21).
